{
  "source": "the supplement of paper PMC4166925",
  "note": "± gives the standard deviation of the averaged measurements. In all, about 33,000 sequences were measured (“E-score (dimensionless, -0.5 to 0.5)”: median about -0.046, highest 2% from about 0.36 on). This excerpt belongs to a sample that is enriched for the highest values.",
  "data": [
    {"tested_on": "T1, SpTbr T-box DNA-binding domain (GST fusion)", "T1 sequence": "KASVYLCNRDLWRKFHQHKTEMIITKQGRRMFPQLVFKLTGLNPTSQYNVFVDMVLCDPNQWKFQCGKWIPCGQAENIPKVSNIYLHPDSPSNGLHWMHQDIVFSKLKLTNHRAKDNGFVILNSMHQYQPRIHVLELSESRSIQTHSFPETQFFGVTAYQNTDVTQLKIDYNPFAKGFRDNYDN", "test": "PBM E-score of 8-mer (E-score (dimensionless, -0.5 to 0.5)); Tbr is Tbrain of the sea star Patiria miniata (Pm) or the sea urchin Strongylocentrotus purpuratus (Sp); higher = stronger binding preference", "details": "the construct has about 5 more residues each side", "how_it_was_run": "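Expression of GST-fused Tbr T-box DNA-binding domains, each holding the full T-box plus roughly five flanking residues, was carried out in BL21 E. coli at 20 °C, with purification by glutathione affinity chromatography. Universal Agilent arrays made double-stranded by primer extension were incubated with the protein at 200 nM in PBS (pH 7.5), then scanned and quantified. All ungapped 8-mers were scored from probe intensities, and each received an enrichment E-score from the Universal PBM Analysis Suite, averaged over duplicate arrays.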", "values": [
      {"sequence": "ATCCTGCC", "PBM E-score of 8-mer": "-0.182 ± 0.054"},
      {"sequence": "AATCGCGC", "PBM E-score of 8-mer": "0.332 ± 0.01"},
      {"sequence": "ACGCGCGG", "PBM E-score of 8-mer": "0.229 ± 0.028"},
      {"sequence": "CGCGAACG", "PBM E-score of 8-mer": "0.422 ± 0.013"},
      {"sequence": "TACCACGA", "PBM E-score of 8-mer": "-0.00786 ± 0.00088"},
      {"sequence": "CGTGAGCA", "PBM E-score of 8-mer": "0.105 ± 0.039"},
      {"sequence": "GAGTTTGA", "PBM E-score of 8-mer": "0.00341 ± 0.029"},
      {"sequence": "AGGCGTGA", "PBM E-score of 8-mer": "0.4754 ± 0.0047"},
      {"sequence": "AGATATTC", "PBM E-score of 8-mer": "-0.243 ± 0.033"},
      {"sequence": "TCAAGGAA", "PBM E-score of 8-mer": "-0.0393 ± 0.033"},
      {"sequence": "AGTGAACA", "PBM E-score of 8-mer": "0.175 ± 0.0043"},
      {"sequence": "GCACGCGA", "PBM E-score of 8-mer": "0.186 ± 0.025"},
      {"sequence": "GTTCGCCA", "PBM E-score of 8-mer": "0.158 ± 0.011"},
      {"sequence": "AGGTGTAT", "PBM E-score of 8-mer": "0.281 ± 0.011"},
      {"sequence": "CCACCAGG", "PBM E-score of 8-mer": "-0.177 ± 0.03"},
      {"sequence": "GACCTCTA", "PBM E-score of 8-mer": "-0.234 ± 0.033"},
      {"sequence": "CTTCGCGC", "PBM E-score of 8-mer": "0.407 ± 0.032"},
      {"sequence": "GACTCTCA", "PBM E-score of 8-mer": "0.0161 ± 0.056"},
      {"sequence": "CCACCCTC", "PBM E-score of 8-mer": "0.0803 ± 0.068"},
      {"sequence": "CGTTTTCC", "PBM E-score of 8-mer": "-0.282 ± 0.054"},
      {"sequence": "GGTGGCAA", "PBM E-score of 8-mer": "0.4 ± 0.011"},
      {"sequence": "CACTTGCA", "PBM E-score of 8-mer": "0.336 ± 0.012"}
    ]}
  ]
}
